Screening data: PubChem, National Center for Advancing Translational Sciences (NCATS)
Rows were chosen to be rich in hits. Some 21% of all compounds tested hit in one or more screens of this group.
Pf growth 96h = P. falciparum growth inhibition at 96 hour, primary screen for plastid delayed-death inhibitors; P. falciparum luciferase reporter growth, 96 h; Potency, µM (highest dose often 28.7 µM), hits mostly inhibitors; 6.9% of 320,000 active; AID 504834; active = well fitted inhibition curve with a large enough effect; inconclusive = small, poorly fitted or top-dose-only effect, or another doubt; inactive = no such curve, though single readings can be large or run the other way
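Infected RBCs, 2% Hct / 0.05% parasitemia final; luciferase-reporter P. falciparum; cpd 96 h, 37 C, 5% CO2; luciferase detection reagent; luminescence.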
Pf growth 48h = P. falciparum growth inhibition at 48 hours (one generation); P. falciparum luciferase growth in erythrocytes, 48 h; Potency, µM (doses to about 28.7 µM), most hits filed as inhibitors; 5.9% of 310,000 active; AID 504832; active = well fitted inhibition curve with a large enough effect; inconclusive = small, poorly fitted or top-dose-only effect, or another doubt; inactive = no such curve, though single readings can be large or run the other way
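Parasite viability was followed by luminescence of a genomically integrated firefly luciferase. Cultures held 0.1% parasitemia at 2% hematocrit (final), incubated under 5% CO2 at 37 C.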
Shiga inhibitor = inhibitors of Shiga toxin in Vero cells | Vero cells, Shiga toxin protein synthesis inhibition reporter | 9.2% of 290,000 active | inhibition, % at 38.7 µM; in the data active = inhibition mostly above about 28%, no sharp cut-off; inactive = mostly below about 43%
NS1 inh = influenza NS1 inhibition | Potency, µM (titrated, usually from 46.1 µM) | 0.4% of 270,000 active; note: actives are rising curves; nearly all actives have a fitted effect of over 50% in size
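Growth recovery, yeast-based: influenza A NS1 expressed in S. cerevisiae causes slow growth, and suppressors are detected by OD600. The parent strain without NS1 is used as positive control.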
Cycloheximide cs = affects cycloheximide protein synthesis inhibition readout, counter-screen. 12% of 300,000 active. cell reporter, cycloheximide protein synthesis inhibition counterscreen. max response, %. AID 2314; in the data active = max response mostly above about 13%, no sharp cut-off; inactive = mostly below about 14%; note: read at 38.3 µM for the half of the compounds with a filed dose
SARS PLP yeast = SARS-CoV PLP inhibition in yeast; 0.19% of 330,000 active; Potency, µM (highest dose often 32.9 µM), actives largely listed as activators; S. cerevisiae expressing SARS-CoV PLpro, growth rescue; AID 485353; note: nearly all actives have a fitted effect of over 55% in size
A number is an active result; 0 = inactive; ? = inconclusive; - = no result shown; ! = not active in a repeat; [ ] = remark or other dose. Unless noted, calls come from the whole dose curve.

SMILES | Pf growth 96h | Pf growth 48h | Shiga inhibitor | NS1 inh | Cycloheximide cs | SARS PLP yeast
CCN(CC)CCC(C)OC(c1ccccc1)c1ccccc1 (configuration not stated) | 0 | 0 | 53 | - | 22 | 0
Cn1c(SCc2nc(-c3ccc(Cl)cc3)no2)nnc1-c1ccco1 | 0 | - | 0 | 0 | 0 | ?
Cc1ccc(NC(=O)CCNS(=O)(=O)c2ccc(OC(F)(F)F)cc2)c(O)c1 | 0 | 0 | 0 | 0 | 0 | 0
CCc1ccccc1NC1=NCC(=O)N1Cc1ccc2c(c1)OCO2 | 4.1µM | 0 | 0 | 0 | 0 | 0
C#Cc1ccc([C@@H]2C=C(C(=O)Nc3ccccc3)O[C@H](OCC)[C@H]2CCCO)cc1 | 1.9µM | ? | 0 | 0 | 0 | 0
Oc1ccccc1-n1c(-c2ccccc2)ccc1-c1ccccc1 | 5.9µM | 9.3µM | 0 | 0 | 0 | 0
S=C(NCCc1ccc(Cl)cc1)NCc1ccccc1 | ? | 0 | 0 | 0 | 0 | 0
C=CCN1c2ccccc2[C@]23C[C@@H](C(=O)OC)N(C(=O)NCCC)C2=NC(C(=O)OC)=C(C(=O)OC)[C@H]13 | 4.15µM | 3.29µM | 0 | 0 | 0 | 0
CC1=C(C)CC(C(=O)NCc2cccc(Cl)c2)C(C(=O)O)C1 (configuration not stated) | 13µM | 0 | 0 | 0 | 0 | 0
COc1cc2c(cc1OC)CN(c1nc(CN3CCOCC3)nc3sc4c(c13)CCCC4)CC2 | 1.7µM | 9.3µM | 0 | 0 | 0 | 0
CCN(C(=O)Cc1c(C(=O)O)n(C)c2ccccc12)c1cccc(C)c1 | 0 | 0 | 0 | 0 | 0 | 0
Cc1ccc(S(=O)(=O)N2CCN(C(=O)C3CCN(C(=O)c4ccc(F)cc4)CC3)CC2)c(C)c1 | ? | 13.1µM | - | - | - | 0
COCc1cc(SC2CCCCC2)nc(C)n1 | 0 | 0 | 0 | 0 | 0 | 0
COc1cccc2c1O/C(=N\O)C(C(=O)Nc1ccc(C)cc1)C2 (configuration not stated) | 0 | 0 | 0 | 0 | 13 | 0
Cc1cc2ncn(-c3ncccc3[N+](=O)[O-])c2cc1C | 0 | 0 | 0 | ? | 0 | 0
C=CCNC(=O)CN(c1cc(Cl)ccc1OC)S(=O)(=O)c1ccc(C)c([N+](=O)[O-])c1 | 0 | 2.62µM | 0 | 0 | 0 | 0
Cc1ccn(CC(=O)N2CCCC(N3CCN(c4ccc(F)cc4)CC3)C2)n1 (configuration not stated) | 0 | ? | 0 | 0 | 0 | 0
COc1cc(C(=O)N/N=C/c2ccccn2)cc(OC)c1OC | ? | ? | 0 | - | 0 | 0
O=S1(=O)C2CC3OC2(CC3c2ccc(F)cc2)CN1Cc1ccc(Cl)cc1 (configuration not stated) | - | - | 0 | - | 0 | -
CC(=O)N1N=C(c2ccc(C)cc2)CC1c1ccc2c(c1)OCO2 (configuration not stated) | 0 | 0 | 52 | 0 | 45 | 0
COc1ccc(CCC(=O)N2CCCC(Nc3ccccc3)C2)cc1OC (configuration not stated) | 0 | ? | 0 | 0 | 0 | 0
CCC(=O)Nc1cccc(NC(=O)c2ccc(C)cc2Cl)c1 | ? | 0 | 0 | 0 | 0 | 0
O=c1c2ccccc2nc(/C=C/c2ccccc2)n1-c1ccccc1O | ? | 9.3µM | 0 | 0 | 0 | 0
CCCCNc1nc2c(-c3ccccc3)nnn2c2ccccc12 | 0 | 0 | 0 | 0 | 0 | 0
COc1ccc(-c2cc(=Nc3ccc(C(=O)O)cc3)c3cc(C)ccc3o2)cc1 | 0 | 0 | 161 | - | 63 | 0
SMILES | Pf growth 96h | Pf growth 48h | Shiga inhibitor | NS1 inh | Cycloheximide cs | SARS PLP yeast
CC(C)c1nc(N2CCN(C(=O)c3ccccc3)CC2)c(C#N)c2c1COC(C)(C)C2 | 0 | 10µM | 0 | 0 | 0 | 0
CSc1nc2ccc(NC(=O)C3CC(=O)N(Cc4ccccc4)C3)cc2s1 (configuration not stated) | ? | 0 | 0 | 0 | 0 | 0
CCN(CC)S(=O)(=O)c1ccc(C(=O)Nc2cc(C)cc(C)c2)cc1 | ? | ? | 0 | 0 | 0 | 0
Brc1ccccc1-c1csnn1 | 0 | 0 | 0 | 0 | 0 | 0
C#Cc1ccc([C@H]2C=C(C(=O)NCc3ccccc3)O[C@@H](OCC)[C@@H]2CCCO)cc1 | ? | ? | 0 | 0 | 0 | 0
Cc1ccc(N=Nc2c(O)[nH]c3ccc(F)cc23)cc1 | 0 | 0 | 67 | 0 | 50 | 0
O=C(O)c1ccc(-n2nc(C(F)(F)F)c3c2CCCC3)cc1 | ? | 0 | 0 | 0 | 0 | 0
COc1ccccc1C(CCN(Cc1ccccc1)C(C)=O)c1ccco1 (configuration not stated) | ? | ? | 0 | 0 | 0 | 0
CCOC(=O)CSc1nc2cc(C(=O)NCc3ccco3)ccc2c(=O)n1C1CCCCC1 | 0 | 5.86µM | 0 | 0 | 0 | 0
O=C(COC(=O)CN1C(=O)NC2(CCCC2)C1=O)NCc1ccc(Cl)cc1Cl | - | - | - | - | - | 0
COCCCn1c(N)c(C(=O)NCc2ccco2)c2nc3ccccc3nc21 | ? | 9.3µM | 0 | 0 | 0 | 0
Cc1c(Cl)ccc(S(=O)(=O)NCCCn2ccnc2)c1Cl | 0 | 0 | 0 | 0 | 0 | 0
CC12CCC(C(=O)O)(C/C1=N\O)C2(C)C (configuration not stated) | 0 | 0 | 0 | 0 | 0 | 11.2µM!
O=C(N/N=C/C(Br)=C/c1ccccc1)c1ccccc1[N+](=O)[O-] | 0 | ? | 0 | 0 | 8.7 | 0
CCN(CC)CCN(Cc1cc2cc3c(cc2[nH]c1=O)OCO3)C(=S)NCCOC | 0 | 0 | - | 0 | 0 | 0
O=C(CCN1CCN(c2ccc(Cl)cc2)CC1)Nc1ccccc1F | 2.94µM | 0 | 0 | 0 | 0 | 0
CCOC(=O)c1sc(NC(=O)C(CC)OC(=O)c2ccco2)nc1C (configuration not stated) | 0 | 0 | 0 | 0 | 16 | 0
Cc1cc(Cl)ccc1NC(=O)C1COc2ccccc2O1 (configuration not stated) | 0 | 0 | 87 | 0 | 37 | 0
O=C(Nc1ccc(Cl)c(Cl)c1)c1ccc2c(c1)OCO2 | 0 | 0 | 97.8 | 0 | 41.6 | 0
Nc1cc(C(=O)O)ccc1Nc1ccccc1 | 0 | 0 | 0 | 0 | 0 | 0
CCN(CC)S(=O)(=O)c1cccc(NC(=O)c2ccc(Br)cc2)c1 | 0 | ? | 0 | - | 0 | 0
O=C(O)c1ccc(N=Nc2c(O)[nH]c3ccc(Br)cc23)cc1 | 5.2µM | ? | 111 | 0 | 56 | 0
Cc1cccc(C)c1NC(=O)CNC(=O)c1ccc(N2CCCC2)c([N+](=O)[O-])c1 | 0 | ? | - | - | - | 0
COc1ccc(CNC(=O)CN2CCN(c3ccc(F)cc3)CC2)cc1 | 0 | 0 | 0 | 0 | 0 | 0
CCC1Oc2ccccc2C(=O)N(CC(=O)c2ccc3c(c2)OCCO3)C1=O (configuration not stated) | 0 | 0 | 0 | 0 | 34 | 0
SMILES | Pf growth 96h | Pf growth 48h | Shiga inhibitor | NS1 inh | Cycloheximide cs | SARS PLP yeast
COc1ccc(CCNS(=O)(=O)c2ccc(Br)s2)cc1 | 0 | 0 | 38.6 | 0 | 29.2 | 0
O=C(Nc1ccc(F)cc1)C1CCCCC1 | 0[5.75 µM] | 0 | 0 | 0 | 0 | 0
COC(=O)c1sc(NC(=O)c2ccco2)nc1C | 0 | 0 | 0 | 0 | 0 | 0
COc1ccc(OC)c(S(=O)(=O)N2CCC(C(=O)NC3CCCCCC3)CC2)c1 | 0 | 0 | 0 | 0 | 0 | 0
CSc1nc2ccc(NC(=O)c3cc4ccccc4o3)cc2s1 | 0 | 0 | 70.4 | 0 | 30.0 | 0
CCN(CC)S(=O)(=O)c1ccc(C(C)NCC(=O)Nc2ccccc2C(=O)NC2CC2)cc1 (configuration not stated) | ? | 10µM | - | - | - | 0
O=c1nc(-c2ccccc2)c2ccccc2[nH]1 | 0 | - | 0 | 0 | 0 | 0
O=C(N/N=C/c1ccccn1)c1cccs1 | ? | ? | 76 | - | 38 | 0
